In the library only some 1.5% were active in any assay of this set; here they are far more common.
MbtI inh = inhibitors of Mycobacterium tuberculosis siderophore enzyme MbtI | P9WFX0 | purified MbtI enzyme, fluorescence intensity read-out | inhibition, % (no concentration beside the values) | 100,000 compounds, 0.89% hits | AID 493033; in the data active = inhibition mostly above about 56%, no sharp cut-off; inactive = mostly below about 77%
Target sequence (P9WFX0 whole entry, looked up): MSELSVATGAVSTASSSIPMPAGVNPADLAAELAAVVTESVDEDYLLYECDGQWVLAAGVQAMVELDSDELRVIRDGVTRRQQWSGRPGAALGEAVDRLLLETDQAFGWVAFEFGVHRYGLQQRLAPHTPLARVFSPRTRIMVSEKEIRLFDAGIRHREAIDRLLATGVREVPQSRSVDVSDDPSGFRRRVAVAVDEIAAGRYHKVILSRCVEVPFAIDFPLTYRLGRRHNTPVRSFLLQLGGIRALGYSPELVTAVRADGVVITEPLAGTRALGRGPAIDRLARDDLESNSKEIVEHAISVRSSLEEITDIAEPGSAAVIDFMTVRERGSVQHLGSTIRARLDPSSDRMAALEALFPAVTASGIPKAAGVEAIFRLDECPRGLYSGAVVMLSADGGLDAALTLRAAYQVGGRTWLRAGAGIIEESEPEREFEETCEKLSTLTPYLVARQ
MenB inh = blocks the Mycobacterium tuberculosis MenB enzyme. P9WNP5. MenB enzyme assay, absorbance read-out. inhibition, % (no concentration beside the values). 100,000 compounds, 0.43% hits. AID 540299; in the data active = inhibition above about 21%, passing the limit was not always enough
PV pol inh = poliovirus RNA polymerase inhibition | % elongation, % (compound at 16.7 µg/mL) | P03300 | 150,000 compounds, 0.66% hits | AID 588519 | poliovirus polymerase elongation, fluorescence polarization; hits give low values; in the data active = % elongation below about 90%
* = called active by the depositor.

COc1ccc2c(c1)Cc1sc(NC(=O)c3cccc(F)c3)nc1-2 was read as PV pol inh 90.
Screening NC(=S)N/N=C(/C(=O)c1ccccn1)c1ccccn1 returned MbtI inh 91*, MenB inh -8 and PV pol inh 74*.
Screening Cc1cc(=O)[nH]c2[nH]n(-c3ccccc3)c(=O)c12 returned MenB inh -2 and PV pol inh 103.
Screening N#Cc1c(-c2ccc(Cl)cc2)c2c([nH]c1=O)-c1ccccc1SC2 returned MbtI inh -4, MenB inh -2 and PV pol inh 72.
For CN(Cc1ccccc1)C(=O)CSc1nnc(-c2ccccc2F)n1N the results were MbtI inh 10, MenB inh 2 and PV pol inh 107.
Screening Cc1ccccc1Nc1nnc(-c2ccc(C(=O)NCCO)cc2)c2ccccc12 returned MbtI inh -2, MenB inh -16 and PV pol inh 102.
`CC1Sc2nnc(Cc3ccc(Br)cc3)n2N=C1c1ccc(NS(C)(=O)=O)cc1` (stereo not given) gave MbtI inh 26, MenB inh -30 and PV pol inh 78*.
For COc1cccc(NC(=O)N2CCC3(CC2)Oc2ccccc2C(=O)N3Cc2ccccc2F)c1 the results were MbtI inh -5, MenB inh -18 and PV pol inh 101.
`CCC(c1nnc(SCC(=O)NCCc2ccc(Cl)cc2Cl)o1)N(C)C` (stereo not given) gave MbtI inh 79*, MenB inh -17 and PV pol inh 101.
For Cc1ccsc1C=Nc1ccc(O)cc1 the results were MbtI inh 96*, MenB inh -28 and PV pol inh 100.
For O=C(CCCN1C(=O)CSc2ncccc21)NCc1ccc(Cl)cc1 the results were MbtI inh -1, MenB inh -14 and PV pol inh 106.
Cc1ccc(-n2c(SCCc3c(C)noc3C)nnc2-c2ccc(Cl)cc2)cc1 was read as MbtI inh -12, MenB inh -13 and PV pol inh 105.
`CCOc1cccc(CNCCN2CCOCC2)c1` gave MbtI inh -2, MenB inh -46 and PV pol inh 97.
`COC(=O)c1ccc(C(=O)OC)cc1` gave MenB inh -14 and PV pol inh 105.
Screening Cc1nnc(SCC(=O)N2CC3(C)CC2CC(C)(C)C3)[nH]c1=O (stereo not given) returned MbtI inh 49, MenB inh -11 and PV pol inh 100.
CCOc1ccc(-n2c(SCC(=O)NC3CCCC3)nnc2-c2ccoc2C)cc1 was read as MbtI inh -4, MenB inh 36* and PV pol inh 100.
Screening Cc1c(C(=O)O)oc2c1-c1[nH]ncc1CC2 returned MbtI inh 6.
`CC(C)CC(C(=O)c1ccccc1)c1ccccc1` (stereo not given) gave MbtI inh -15, MenB inh -7 and PV pol inh 101.
Screening CC(C)c1nc(=S)c2ccccc2[nH]1 returned MbtI inh 86, MenB inh -56 and PV pol inh 103.
`CS(=O)(=O)CCC1NC(=O)NC1=O` (stereo not given) gave MbtI inh -9 and MenB inh -39.
`CCOC(=O)Cn1c(=O)n(-c2ccccc2OC)c2nc(-c3ccc(C(C)C)cc3)nc(C(N)=O)c21` gave PV pol inh 101.
O=C1/C(=N\O)CC(OC(=O)c2ccccc2)C/C1=N/O (stereo not given) was read as MbtI inh 6, MenB inh -15 and PV pol inh 102.
Screening C/C(=N\NC(=O)COc1ccccc1C)c1ccccc1O returned MbtI inh 1, MenB inh -37 and PV pol inh 108.
COCc1[nH]c(=S)[nH]c(=O)c1Cc1c(F)cccc1Cl was read as MbtI inh 26, MenB inh -28 and PV pol inh 105.
For N#Cc1cc(C#N)c(SCc2cc3c(cc2Br)OCO3)nc1N the results were MbtI inh 2, MenB inh -6 and PV pol inh 115.
`O=c1oc2ccccc2nc1/C=C(\O)c1ccccc1` gave MbtI inh 1, MenB inh 1 and PV pol inh 83.
For CCN(CC)S(=O)(=O)c1ccc(OC)cc1 the results were MenB inh -13 and PV pol inh 108.
Screening CCOC(=O)c1ccc(NC(=O)Cn2nc(SC)c(S(=O)(=O)c3ccc(Cl)cc3)c2N)cc1 returned PV pol inh 109.
`O=C(COC(=O)/C=C/c1ccco1)Nc1ccccc1C(F)(F)F` gave MbtI inh 1 and PV pol inh 104.
`O=C1CCCN1c1cccc2ccccc12` gave MbtI inh 1, MenB inh 14 and PV pol inh 99.
O=C(O)c1ccc2c(c1)ncn2C1CCCCC1 was read as MbtI inh -6, MenB inh 1 and PV pol inh 104.
`O=S(=O)(Nc1ccccc1-c1ccccc1)c1cccs1` gave MbtI inh 5, MenB inh 52* and PV pol inh 104.
`Cc1cc(Cl)ccc1NC(=O)CN(c1ccccc1Br)S(C)(=O)=O` gave PV pol inh 109.
`CCOC(=O)c1cnc2cc(OC)ccc2c1Cl` gave MbtI inh -3, MenB inh 13 and PV pol inh 102.
`C=CCC1Cc2ccccc2C(CC=C)N1` (stereo not given) gave MbtI inh -3, MenB inh 39* and PV pol inh 100.
`Cc1[nH]c(=S)n(CC(C)C)c1C` gave MbtI inh 15, MenB inh -27 and PV pol inh 113.
O=C1c2ccccc2C(=O)c2c1oc1c3c(ccc21)OCN(CCCN1CCOCC1)C3 was read as MbtI inh -3, MenB inh -14 and PV pol inh 86*.
Cc1ccc(-n2c(C)c3c(C)nnc(C)c3c2C)cc1C was read as MbtI inh -26, MenB inh 0 and PV pol inh 100.
Screening CCn1cc2c(n1)-c1c(oc(C(=O)NCc3cccnc3)c1C)CC2 returned MbtI inh 80, MenB inh -5 and PV pol inh 96.
Screening c1cncc(-c2nnc(-c3cccnc3)nn2)c1 returned MenB inh 18 and PV pol inh 66*.
For COc1ccc(Cc2nn3c(Cc4ccccc4)nnc3s2)cc1 the results were MbtI inh 93*, MenB inh -37 and PV pol inh 96.
For CCOc1ccc(CC(=O)Nc2ccc3c(c2)N(C)C(=O)c2ccccc2S3)cc1OCC the results were PV pol inh 105.
Screening COc1ccc(Cl)cc1NN returned MenB inh -9 and PV pol inh 101.
`COC(=O)C1(C(C)C)NC(c2ccccc2OC)C2C(=O)N(C)C(=O)C21` (stereo not given) gave MbtI inh -7, MenB inh 27* and PV pol inh 102.
For S=c1nc(C2COc3ccccc3O2)[nH][nH]1 (stereo not given) the results were MenB inh 7 and PV pol inh 106.
Screening CC(C)NC(=O)c1ccc(-c2ccc(F)cc2)o1 returned MbtI inh 90, MenB inh 30* and PV pol inh 101.
For O=C(Nc1cccnc1)C1CC(c2ccc(F)cc2)=NO1 (stereo not given) the results were MbtI inh 3, MenB inh 5 and PV pol inh 102.
Screening Oc1ccc(O)cc1 returned MbtI inh 97*, MenB inh 3 and PV pol inh 99.
`O=C(NCc1ccccc1)c1ccc2c(=O)n3nc(Nc4ccccc4)sc3nc2c1` gave MbtI inh 38, MenB inh 7 and PV pol inh 98.

Assay outcomes from PubChem.
